This is a sample that favours compounds with a hit; in the whole collection about 8% have one here.
MARV entry inh – inhibitors of Marburg virus binding or cell entry | Marburg virus pseudotyped entry inhibition, cell reporter | Potency, µM (titrated, usually from 37.8 µM), without a hit: at the top dose activity change, negative = inhibition, hits mostly inhibitors | actives 1.8% (n = 300,000); calls by dose curve; tested in HEK293 cells; note: potency is the fitted concentration of half-maximal effect; % is set by controls: 0 for no effect and ±100 for the full control effect
SARS PLP yeast – blocks SARS-CoV papain-like protease in a yeast assay; S. cerevisiae expressing SARS-CoV PLpro, growth rescue; Potency, µM (highest dose often 32.9 µM), for inactives: at the top dose activity, positive = growth rescue, actives largely listed as activators; actives 0.19% (n = 330,000); AID 485353; calls by dose curve; note: potency is the fitted concentration of half-maximal effect; 0% is about no effect; nearly all actives have a fitted effect of over 55% in size
HCV inh – blocks hepatitis C virus; AID 651820; Huh7.5.1 HCVcc-Cre infection, luciferase reporter, 44 h; Potency, µM (titrated, usually from 41.8 µM), inactives show top-dose activity change, negative = inhibition, hits mostly inhibitors; actives 3.4% (n = 340,000); active = well fitted inhibition curve with a large enough effect; inconclusive = small, poorly fitted or top-dose-only effect, or another doubt; inactive = no such curve, though single readings can be large or run the other way; note: potency is the fitted concentration of half-maximal effect; % is set by controls: 0 for no effect and ±100 for the full control effect
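Seed cells (1,000/well) for 4 h; treat with compound and infect with HCVcc-Cre, moi about 0.5. Incubate 44 h, then detect luciferase activity.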
LASV entry inh – blocks Lassa virus binding to or entry into cells; AID 540256; Potency, µM (titrated, usually from 37.9 µM), for the others: at the top dose activity change, negative = inhibition, most hits filed as inhibitors; actives 1.2% (n = 300,000); Lassa virus pseudotype entry inhibition, cell reporter; calls by dose curve; tested in HEK293 cells; note: potency is the fitted concentration of half-maximal effect; % is set by controls: 0 for no effect and ±100 for the full control effect; nearly all actives have a fitted effect of over 50% in size
FMDV antiviral – antivirals against foot and mouth disease virus | actives 1.2% (n = 410,000) | Potency, µM (doses to about 57.9 µM), for inactives: at the top dose activity change, negative = inhibition, most hits filed as inhibitors | AID 1159524 | FMDV antiviral cell-based qHTS; calls by dose curve; tested in HEK293T cells; note: read-out not given here; potency is the fitted concentration of half-maximal effect; % is set by controls: 0 for no effect and ±100 for the full control effect; nearly all actives have a fitted effect of over 45% in size
HCMV antiviral – inhibitors of human cytomegalovirus; actives 4.5% (n = 410,000); HFF cells, HCMV-luciferase reporter, 72 h; stronger effect = lower value; activity change, negative = inhibition, % at 57.5 µM; in the data active = activity change below about -60%; inconclusive = no clear call, values can overlap the other calls; inactive = above about -39%; note: % is set by controls: 0 for no effect and ±100 for the full control effect
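Human foreskin fibroblasts infected with luciferase-reporter HCMV at MOI 1 PFU/cell, compounds at two doses. Luciferase measured 72 h post infection; normalized to buffer-only basal and Salinomycin (10uM) controls.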
* hit, by the source's call; ? = inconclusive; . = not tested or not shown; ! = a repeat was not active; [ ] = remark or other dose.

SMILES | MARV entry inh | SARS PLP yeast | HCV inh | LASV entry inh | FMDV antiviral | HCMV antiviral
Cc1cccc(CCNC(=O)c2ccc3c(c2)nc2n3CCCCC2)c1 | . | . | . | 17%[46.1 µM] | -17% | 14
CC(C)c1ccc(NC(=O)CN2C(=O)c3cccc4cccc2c34)cc1 | . | . | . | -23%[46.1 µM] | -11% | -11
C=C1C[C@@]23CC[C@H]4[C@@](C)(CCC[C@@]4(C)C(=O)O)[C@@H]2CC[C@]1(O)C3 | 11% | . | . | 11% | . | .
O=C(CN1C(=O)c2ccccc2C1=O)c1ccccc1 | -6% | -24% | 5% | -1% | 25% | 36
Cn1nc(-c2ccccc2)nc1-c1ccccc1 | . | -8% | 0% | . | 68% | 15
CCOc1cc(/C=C2\COc3ccccc3C2=O)cc(Br)c1OCC(=O)N(C)C | ? | -59% | ? | ? | 10µM* | -39
Cc1ccc(S(=O)(=O)N2CCCc3cc(NC(=O)c4c(F)cccc4F)ccc32)cc1 | . | 1% | 10µM* | -30%[46.1 µM] | -8% | -69*!
COc1ccccc1-c1nc2ccccc2nc1-c1ccccc1 | ? | -47% | -19% | ? | 0% | -63*
O=C(C1CCCCC1)N1C[C@H](n2cc(-c3ccc(F)cc3)nn2)[C@H](O)C[C@@H]1c1ccc(Cl)cc1 | 3.5µM* | . | . | . | . | .
Cc1ccc(OCCn2nnc3sc4c(c3c2=O)CCC(C)C4)cc1 (stereo not drawn) | ? | . | . | -6%[46.1 µM] | 2% | 0
CCOC(=O)C1CCCN(C(=O)Cn2nc(CC)n3c(cc4occc43)c2=O)C1 (stereo not drawn) | 8%[46.1 µM] | . | . | -6%[46.1 µM] | ? | -3
O=S(=O)(NCc1ccccc1)c1ccc(S(=O)(=O)N(Cc2ccccn2)Cc2ccco2)cc1 | 12% | 5% | -12% | -9% | . | 51
CC1=C(CO)C(=O)OC([C@@H](C)C2CC[C@H]3C4C[C@H]5O[C@]56[C@@H](O)C=CC(=O)[C@]6(C)C4CC[C@]23C)C1 (stereo partly drawn) | . | 1% | ? | . | 7.1µM* | -107*
Cc1cccc(Nc2nc(-c3ccccc3)nc3ccccc23)c1 | . | . | . | -8%[46.1 µM] | -29% | -32
Cc1cc(N2CCN(C)CC2)ccc1NC(=O)c1c2c(nc3ccccc13)CCN(Cc1ccccc1)C2 | ? | 0% | 2µM* | ? | -10% | .
Cc1nn2c(NC(C)C)c3c(nc2c1-c1ccccc1)CCC3 | ? | -1% | -28% | ? | -24% | -24
C[C@H]1CC[C@H]2C(=O)O[C@H](CO)CN2[C@H]1c1ccc(Br)cc1 | -20%[14.2 µM] | . | . | ? | . | .
C=CC[C@H](CC(=O)N(CCO)Cc1ccccc1)C(=O)N[C@H](COC(=O)[C@H](CC=C)CC(=O)OC(C)(C)C)Cc1ccccc1 | . | 9% | 11µM* | . | 0% | -27
CCOC(=O)Cc1c(C)nc2cc(-c3ccc(C(C)(C)C)cc3)[nH]n2c1=O | ? | -12% | 13µM* | 2% | 1% | -29
O=[N+]([O-])c1ccc(O)c(NC(=S)Nc2ccccc2)c1 | 16% | -3% | -10% | 2% | 43% | -89*
O=C(CCc1nc(-c2cccs2)no1)NCc1ccc(F)cc1Cl | . | -6% | -3% | . | -4% | -63*
COc1cc(C2C(C#N)=C(N)Oc3c2ccc2ccccc32)ccc1OCC(=O)Nc1ccccc1C (stereo not drawn) | ? | 2% | 8.9µM* | -17% | -15% | 10
COc1ccccc1N1CCN(C(=O)c2cc3sccc3n2C)CC1 | ? | 2% | ? | ? | -25% | -76*
O=C(c1cccc(S(=O)(=O)N2CCc3ccccc32)c1)N1CCN(c2ccccn2)CC1 | ? | 2% | ? | ? | ? | -78*
O=C(N/N=C/c1ccc([N+](=O)[O-])o1)c1ccc(O)cc1 | ? | 5% | 25µM* | ? | -22% | -93*
SMILES | MARV entry inh | SARS PLP yeast | HCV inh | LASV entry inh | FMDV antiviral | HCMV antiviral
Cc1ccc2c(c1)C(=O)C(=O)N2Cc1ccc(OC(C)C)cc1 | ? | . | . | ? | -9% | -76*
CC(C)CCNC(=O)C1CCC(Cn2c(=O)c3sccc3n(CC(=O)NC(C)C)c2=O)CC1 (stereo not drawn) | . | . | . | 18%[46.1 µM] | 4% | -1
Cc1sc2nc(C(C)C)nc(SCC(=O)N3c4ccccc4CC3C)c2c1C (stereo not drawn) | ? | 3% | ? | ? | 0% | -20
Cc1cc(NCc2ccccn2)n2ncc(-c3ccccc3)c2n1 | ? | -2% | 2.8µM* | ? | 1% | -66*
COc1ccc(-n2c(/C=C3\C(=O)N(C)c4ccccc43)nc3ccccc3c2=O)cc1 | -12%[14.2 µM] | 0% | -14% | ? | ? | -19
CN1CCN(C(c2ccc(C(F)(F)F)cc2)c2cc(Cl)c3cccnc3c2O)CC1 (stereo not drawn) | . | -15% | . | . | . | ?
O=[N+]([O-])c1ccc(NC(=S)NCc2ccncc2)cc1 | ? | -2% | ? | 1%[46.1 µM] | -6% | -19
CC(=O)c1c(C)oc2c(Cl)cc(NS(=O)(=O)c3cc(C)c(C)cc3C)cc12 | -1%[46.1 µM] | . | . | 7%[46.1 µM] | -4% | 7
O=C(CCCCCN1C(=O)CCC1=O)Nc1ncn[nH]1 | 0% | -5% | -27% | 10% | -7% | -103*
Fc1ccc(Nc2c(-c3c[nH]c4ccccc34)nc3ccccn23)cc1 | ? | . | . | 5%[46.1 µM] | 11% | 91
Cc1ccc(-n2c(CCC(=O)O)ccc2-c2cccs2)cc1Cl | ? | . | . | 26%[46.1 µM] | -20% | 21
CCCCn1c(O)c(C(CC)=Nc2ccc(OCC)cc2)c(=O)[nH]c1=O | -3% | 4% | ? | 0.33µM* | ? | -34
COc1ccc(CCNC(=O)C(C)n2nc(C)c3c(C)n(-c4ccc(C)cc4)nc3c2=O)c(OC)c1 (stereo not drawn) | ? | -1% | 3.2µM* | ? | ? | -98*
COc1ccc2nc(NC(=O)c3ccc(-n4nc(C)cc4C)cc3)sc2c1 | -26% | 6% | -19% | -18% | -12% | -106*
Cn1c(-c2cccc(Br)c2)n[nH]c1=O | -16%[46.1 µM] | 2% | -1% | -5% | -7% | -72*
Cc1cccc(-c2n[nH]c(=S)n2Cc2ccccc2)c1 | ? | 8.9µM* | 1% | ? | 3% | 19
CCCc1cc(-c2[nH]ncc2-c2ccc3c(c2)OCCCO3)c(O)cc1OC | 8% | -47% | ? | . | . | -6
Cc1ccc(N2C(=O)c3cccc4c([N+](=O)[O-])ccc(c34)C2=O)c2cccnc12 | . | -2% | 14% | . | ? | ?
CCOc1ccc(-c2[nH]ncc2-c2ccc(OC)c(OC)c2)c(O)c1 | ? | -8% | ? | ? | 0% | ?
C/C(=N\N1C(=O)c2ccccc2NC1c1ccco1)c1ccccc1O (stereo not drawn) | 8.2µM* | -1% | 3.5µM* | ? | 11% | -78*

Bioassay records: PubChem, National Center for Advancing Translational Sciences (NCATS)
